PubChem BioAssay AID686979 (National Center for Advancing Translational Sciences (NCATS), 2013)
Screen size: about 420,000 compounds; about 50,000 (12%) were called active. Roughly 26% stayed inconclusive and do not appear here. This is one part of a sample in which actives are shown more often than they occur. Values without a mark were called inactive. Calls follow the shape of the dose curve; as a rule, active = well fitted inhibition curve with a large enough effect; inconclusive = small, poorly fitted or top-dose-only effect; inactive = flat fitted curve, though single readings scatter.

Experiment: qHTS for Inhibitors of human tyrosyl-DNA phosphodiesterase 1 (TDP1): qHTS in cells in presence of CPT; also: nearly all actives have a fitted effect of over 55% in size
Settings: chicken DT40 Tdp1-/-;hTDP1 cells + 20 nM CPT, ATP luminescence, 48 h; series mostly up to 46.2 µM; activity change, negative = growth inhibition: at the top concentration
Excerpt: Human tyrosyl-DNA phosphodiesterase 1 (TDP1) is a novel repair gene, and we propose to use it as a new target for anticancer drug development. TDP1 is not an essential protein, but under treatment with topoisomerase I poison (camptothecin: CPT), TDP1 works as a critical factor for cell survival. To directly identify novel TDP1 inhibitors active in a cellular environment, we have knocked-out the Tdp1 gene in chicken DT40 cells (Tdp1-/-) and generated a complemented counterpart cells that contains a stable transfection of the human TDP1 gene (Tdp1-/-;hTDP1 cells). For the primary screen, Tdp1-/-;hTDP1 cells will be exposed to small molecules in the presence or absence of CPT, and their growth kinetics will be evaluated after 48 hours by measuring ATP activity. […] The hit compounds will then be evaluated in the presence or absence of CPT using Tdp1-/- cells. […] In tertiary assays, biochemical gel-based assays will be used to assess whether the hit compounds specifically target TDP1. To this end, we have screened this cell line against the MLSMR in two primary screens. In one screen we add CPT and in the other we screen in the absence of CPT; this AID represents the screen where CPT was present. NIH Chemical Genomics Center [NCGC] NIH Molecular Libraries Probe Centers Network [MLPCN] MLPCN Grant: MH095538 Assay Submitter (PI): Yves Pommier, NCI
DT40-hTDP1 cells with 20 nM Camptothecin (add 20 microL of 1 mM CPT stock in 1 L of cell culture medium) were dispensed at 400 cells/5microL/well in tissue culture treated 1536-well white wall/solid bottom assay plates (Greiner Bio-One North America, NC, U.S.A.) using a Multidrop Combi 8 channel dispenser (Thermo Fisher, Waltham, MA, USA). 23 nL compounds and controls were transferred using the pin tool (Kalypsys, San Diego, CA, USA) to the assay plates. The assay plates were then incubated at 37 masculineC for a minimum 48 hr. Three microL of Cell Titer Glo solution was added to the plates and incubated at RT in dark for 30 min. Luminescence was read using ViewLux (Perkin Elmer) with 1 sec exposure slow speed, high gain and 2x binning.
% is scaled to controls: 0 for no effect and ±100 for the full control effect; potency is read from the fitted curve at half-maximal effect.

| SMILES | activity change, negative = growth inhibition [%] | Potency |
| --- | --- | --- |
| COc1cc(OC)cc(-c2c(C#Cc3ccsc3)c3cc(-c4ccc(OC)cc4F)ccc3n2C)c1 | -8.28 | – |
| Cc1ccc(-n2c(SCC(=O)N/N=C/C=C/c3ccccc3[N+](=O)[O-])nc3ccccc3c2=O)cc1 | -19.7 | – |
| O=C(Nc1ccccc1Cl)c1ccc2nsnc2c1 | 5.44 | – |
| O=C(COC(=O)Cn1[nH]c(=O)c2ccccc2c1=O)Nc1c(Cl)cccc1C(F)(F)F | -6.62 | – |
| O=C(Nc1cccc2c1CCCC2)c1ccc(F)cc1 | -20.1 | – |
| CCC(=O)c1ccc(OCC(=O)OCC(=O)N2CCc3ccccc3C2)cc1 | -2.43 | – |
| COc1ccc(NC(=O)Cn2cc(C(=O)c3ccncc3)c(=O)c3cc(C)ccc32)cc1Cl | 5.62 | – |
| Cc1ccc(S(=O)(=O)N[C@H]2CCC[C@@H]2O)cc1 | 23.7 | – |
| CC(=O)N1CCc2ccc(N)cc21 | 5.64 | – |
| C/C(=N\NC(=O)Cc1ccc(Cl)cc1)c1ccccn1 | – | 1.46 µM (active) |
| COCc1ccc(C(=O)NC2CC(C)(C)Cc3c2cnn3-c2ccc(C)cc2)o1 (centres undefined) | -24.3 | – |
| CN(C(=O)COc1nnc(-c2cccs2)c(-c2cccs2)n1)c1ccccc1 | – | 23.1 µM (active) |
| COCCn1c(C)cc(C(=O)COC(=O)CNC(=O)c2ccco2)c1C | -17 | – |
| COc1ccc(NC(=O)Cn2c(-c3ccc(OC)cc3)cn(-c3ccc(C)cc3)c2=O)cc1 | -0.508 | – |
| O=C(NCc1ccccn1)[C@@H]1CCCN1C(=O)[C@@H]1CCCN1C(=O)c1ccccc1 | -1.15 | – |
| N#C/C(=C/c1ccc(Cl)cc1)NC(=O)c1ccccc1 | -13.7 | – |
| Cc1ccc(CN2CCNC(=O)C2CC(=O)NCc2csc(C(C)C)n2)cc1 (centres undefined) | -14.1 | – |
| Cc1noc(C)c1-c1cc(NCc2cccnc2)ncn1 | -6.05 | – |
| CCOc1ccc(S(=O)(=O)N2CCC(C(=O)NCc3ccccn3)CC2)cc1Cl | 1.14 | – |
| CCC(=O)N1CCc2cc(S(=O)(=O)CCC(=O)N3CCN(c4ccccc4F)CC3)ccc21 | -15.1 | – |
| Nc1nc(NC(=O)/C=C/c2ccc(F)cc2)nn1-c1ccccc1 | -18.1 | – |
| O=C(CN1C(=O)CCS(=O)(=O)c2ccccc21)NCc1ccc(F)cc1 | 2.03 | – |
| COc1ccccc1Cc1nc(-c2ccc(C)cc2)no1 | -29.4 | – |

| SMILES | activity change, negative = growth inhibition [%] | Potency |
| --- | --- | --- |
| Cc1cccn2c(=O)c(C(=O)NC(C)c3ccccc3)cnc12 (centres undefined) | -4.93 | – |
| Cc1ccc(S(=O)(=O)N2CCN(C(=O)Cc3sc(C)nc3-c3ccc(F)cc3)CC2)c(C)c1 | – | 18.4 µM (active) |
| COc1ccc(/C=N/NC(=O)CNC(=O)c2ccc(S(=O)(=O)N3CCCC3)cc2)c(OC)c1 | -12.7 | – |
| COc1ccc(CN2CCC(C)(Oc3cccc(F)c3)C2)c2ccccc12 (centres undefined) | – | 23.1 µM (active) |
| C=CCC(NC(=O)Cc1ccccc1)C(=O)NCCC (centres undefined) | -4.46 | – |
| Cc1cc(C)cc(NS(=O)(=O)c2ccc3[nH]cc(C(=O)N4CCCCC4)c(=O)c3c2)c1 | 1.93 | – |
| Cc1nc2ccc(C(=O)N(C)CC3CCCN(CCc4ccc(Cl)cc4)C3)cc2[nH]1 (centres undefined) | -12.6 | – |
| Cn1cnnc1SCC(=O)Nc1ccc(N2CCOCC2)cc1 | 7.87 | – |
| COc1cccc(-c2noc(C3CCCN(C(=O)c4ccc(F)cc4)C3)n2)c1 (centres undefined) | 12 | – |
| O=C(c1cn(-c2ccccc2)nc1-c1cc2ccccc2oc1=O)N1CCOCC1 | 7.05 | – |
| CCCC(O)(CCC)C(=O)NN(C(=O)CCl)c1cccc(C)c1 | – | 4.61 µM (active) |
| N#CCc1ccc(NC(=O)c2ccccc2C(=O)Nc2ccc(CC#N)cc2)cc1 | -10.6 | – |
| CC(C)OC(=O)c1ccc(COc2ccc3ccc(=O)oc3c2)o1 | 2.4 | – |
| CC(C)Nc1nnc(SCC(=O)/C=C2\N(C)c3ccccc3C2(C)C)s1 | – | 16.4 µM (active) |
| COc1ccc(CCNC(=O)Cn2c(=O)n(-c3ccccc3)c(=O)c3c(C)c(C)sc32)cc1OC | -27.4 | – |
| COc1ccc(C(=O)NC(C)Cn2nc(C)cc2C)cc1OC1CCN(C(C)=O)CC1 (centres undefined) | -1.86 | – |
| Cc1cc(C#N)c(SCC(N)=O)nc1-c1ccc(F)cc1 | -6.67 | – |
| C=CCCC(=O)Nc1nc(C)c(-c2csc(Nc3ccc(Cl)cc3)n2)s1 | – | 11.6 µM (active) |
| Cc1ccc(-c2cnc(C(O)c3cccc(C)c3C)[nH]2)cc1 (centres undefined) | -25.5 | – |
| CCN(CC(=O)Nc1cc(Cl)ccc1C)C(=O)CSCc1ccc(C)cc1 | – | 1.3 µM (active) |
| Cc1cc(C)c[n+](-c2nc3ccccc3nc2[N-]S(=O)(=O)c2cccs2)c1 | 5.23 | – |
| COc1cc(/C=N/NC(=O)CCc2n[nH]c(=O)[nH]c2=O)ccc1O | 21.9 | – |
| Cc1cc(NS(=O)(=O)c2ccc(NC(=O)C(C)Oc3cccc(C)c3C)cc2)nc(C)n1 (centres undefined) | 7.99 | – |

| SMILES | activity change, negative = growth inhibition [%] | Potency |
| --- | --- | --- |
| C/C(=N/NC(=O)CCc1ccccc1)c1ccco1 | -1.78 | – |
| CCOC(=O)c1ccc(NC(=S)N2CCN(c3ccccn3)CC2)cc1 | 1.63 | – |
| CCOC(=O)[C@H]1[C@H]2COc3ccc(OC)cc3[C@@H]2N2C(=O)c3ccc(F)cc3NC(=O)[C@@]12C | -2.6 | – |
| Cc1cc(N2CCOCC2)nc(-c2ccc(Br)cc2)n1 | -12.4 | – |
| CCN(CC)CCN(C(=O)c1ccc(S(=O)(=O)N2CCOCC2)cc1)c1nc2cc3c(cc2s1)OCCO3 | -18.7 | – |
| O=C(c1cccnc1NCc1ccccc1)N1CCOCC1 | -0.352 | – |
| Cc1c(C)c(C)c(S(=O)(=O)N2CCC3(CC2)OCCO3)c(C)c1C | -19.7 | – |
| COc1cc(/C=N/NC(=O)CNC(=O)c2ccncc2)ccc1OC(C)=O | 11 | – |
| CC(C)Oc1ccc(C(=O)NCC(=O)Nc2ccc3c(c2)CCC3)cc1 | -21.7 | – |
| COc1ccc2nc(Nc3nc(-c4cc5ccccc5oc4=O)cs3)sc2c1 | – | 5.8 µM (active) |
| CCOC(=O)CSc1nc2ccc(C)cc2[nH]1 | -1.71 | – |
| COC(=O)c1cc2nc(-c3ccccc3)cc(C(F)(F)F)n2n1 | 6.15 | – |
| CCOC(=O)c1c(C)[nH]c2c1-c1ccccc1C(=O)C2=O | – | 0.517 µM (active) |
| CCOc1ccccc1C1CC(c2ccc(Cl)cc2)Nc2nc(N)nn21 (centres undefined) | – | 18.4 µM (active) |
| Cc1cccc(N2C(=O)N3[C@H](c4ccc(F)cc4)[C@@H]4C(=O)N(C5CCCCC5)C(=O)[C@@H]4[C@]3(Cc3ccccc3)C2=O)c1 | -2.11 | – |
| Cc1nn(Cc2ccccc2)c(C)c1C(=O)N1CCN(CC(=O)Nc2ccccc2Cl)CC1 | – | 16.4 µM (active) |
| COc1ccc(C(C(=O)NCc2ccccc2)n2c(=O)c(-c3ccccc3)nc3ccccc32)cc1 (centres undefined) | – | 14.6 µM (active) |
| CC(=O)Nc1ccc(NC(=S)NC(=O)/C=C/c2ccccc2)cc1 | 21.7 | – |
| CCOc1ccc(C(C(=O)NCCOC)N(CCOC)C(=O)CCC(=O)Nc2ccccn2)cc1 (centres undefined) | -15.2 | – |
| O=C(c1cc2ccccc2o1)N1CCN(S(=O)(=O)c2ccc(Cl)s2)CC1 | – | 18.4 µM (active) |
| O=C(O)CCCN1C(=O)C2C3c4ccccc4C(c4ccccc43)[C@@H]2C1=O (some centres undefined) | 36.8 | – |
| O=C(/C=C/c1ccccc1)N/C(=C/c1ccccc1)C(=O)Nc1ccccc1O | -12.3 | – |
| COc1ccc(-c2cc(C(=O)NCc3ccco3)no2)cc1OC | -0.397 | – |
